# In the library only some 2.3% were active in any assay of this set; here they are far more common.
# CHRM1 antagonist = human CHRM1 antagonism. CHO-K1 hM1, Fluo-8 calcium fluorescence, ACh EC80 antagonist. 360,000 tested, 1.3% active. inhibition, % at 3 µM;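 active = percent inhibition above its own plate's cutoff, namely the mean of that plate's compound wells plus 3 SD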;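 note: peak over basal fluorescence ratio during 140 s after agonist addition; 0% = ACh EC80 plus DMSO and 100% = DMSO alone without agonist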
# Target sequence (P11229 whole entry, looked up): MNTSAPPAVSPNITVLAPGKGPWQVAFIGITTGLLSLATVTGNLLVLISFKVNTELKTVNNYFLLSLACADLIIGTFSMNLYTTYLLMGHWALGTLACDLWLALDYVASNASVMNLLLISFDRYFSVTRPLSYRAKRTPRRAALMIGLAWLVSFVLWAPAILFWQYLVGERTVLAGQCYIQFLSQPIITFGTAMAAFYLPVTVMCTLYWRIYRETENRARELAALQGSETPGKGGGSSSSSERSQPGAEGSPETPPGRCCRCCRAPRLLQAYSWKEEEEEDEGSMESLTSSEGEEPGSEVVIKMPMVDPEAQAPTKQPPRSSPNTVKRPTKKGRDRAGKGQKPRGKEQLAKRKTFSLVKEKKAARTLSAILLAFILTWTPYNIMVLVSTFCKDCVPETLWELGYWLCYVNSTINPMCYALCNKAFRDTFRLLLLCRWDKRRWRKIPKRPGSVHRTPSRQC
# CHRM1 agonist = human M1 muscarinic receptor agonism | 360,000 tested, 0.33% active | AID 588814 | activation, % at 3 µM | CHO-K1 hM1, Fluo-8 calcium fluorescence, agonist mode; 0% DMSO, 100% acetylcholine EC100;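 active = activation above the run's mean compound activation plus 3 SD, cut at about 16% in these data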;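 note: peak over basal fluorescence ratio within a 140 s kinetic read after compound addition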
# CHO-K1 Ca antag = nonselective inhibitor or artifact in parental CHO-K1 cells; ATP-induced calcium, Fluo-8 fluorescence; inhibition, % at 3 µM; 360,000 tested, 0.6% active; AID 602250;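 active = inhibition above a per-plate cutoff, the plate's mean sample inhibition plus 3 SD, cut at about 24% in these data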;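 note: 0% = DMSO plus EC80 ATP and 100% = DMSO alone without ATP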
# M1 PAM parental = M1 PAM counterscreen hit in parental CHO-K1 cells. activation, % at 3 µM. ATP EC20, Fluo-8 calcium fluorescence; 0% at ATP EC20, 100% at ATP max. 360,000 tested, 0.02% active;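 active = activation above the run cutoff, the mean activation of all test compounds plus 3 SD, cut at about 40% in these data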;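 note: peak over basal fluorescence ratio in a 140 s read after ATP addition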
# CHO-K1 Ca ag = M1 agonist counterscreen hit in parental CHO-K1 cells | 360,000 tested, 0.48% active | AID 602248 | activation, % at 3 µM | Fluo-8 calcium fluorescence; scaled to maximal ATP response, vehicle zero; in the data active = activation above about 15%;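 note: untransfected CHO-K1 host cells lacking M1 receptor as counterscreen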
# M1 PAM = human CHRM1 positive allosteric modulation; CHO-K1 hM1, Fluo-8 calcium fluorescence, ACh EC20; 0% = ACh EC20, 100% = maximal ACh; activation, % at 3 µM; 360,000 tested, 0.088% active; AID 588819; in the data active = activation above about 19%, passing the limit was not always enough
# * = called active by the depositor; x = no result given.
SMILES,CHRM1 antagonist,CHRM1 agonist,CHO-K1 Ca antag,M1 PAM parental,CHO-K1 Ca ag,M1 PAM
COc1cccc(OCCNS(=O)(=O)c2ccccc2[N+](=O)[O-])c1,-12.1,-3.5,-7.2,-0.2,0.9,7.5
O=C(NCCc1ccccc1)/C(=C\c1ccc([N+](=O)[O-])cc1)NC(=O)c1ccco1,6.4,-2.7,-6.4,-9.2,2.6,2.4
Cc1cc(C)cc(N(CCC#N)C(=O)COC(=O)c2nc3nc(C)cc(C)n3n2)c1,-4.2,-1.9,-1.1,0.4,8.4,8.7
CCOc1ccc(C(=O)NCC(=O)OCC(=O)N(C)CC(=O)Nc2ccccc2CC)cc1OCC,6.0,-3.5,4.9,-4.4,-0.5,9.7
Cc1ccc(CS(=O)(=O)c2ncc(Cl)c(C(=O)Nc3ccc(OC(F)F)cc3)n2)cc1,15.6,-2.6,23.8*,-27.8,-0.7,1.6
Cc1cc(C(=O)NC2CCCc3c2cnn3-c2cccc(C)c2C)n(C)n1 (stereo unspecified),34.5*,2.9,29.6*,-19.7,13.2,-7.0
CCSc1nc2sc3c(c2c(=O)n1-c1ccccc1)CCN(C)C3,22.3,-8.1,-1.5,5.9,0.7,-16.9
Cc1nc2sc(C(c3ccccc3)N3CCN(CCO)CC3)c(O)n2n1 (stereo unspecified),15.6,-3.9,30.7*,-4.8,0.2,-8.2
O=C(C[n+]1ccc(Cc2ccccc2)cc1)Nc1ccc([N+](=O)[O-])cc1Cl,86.2*,-5.7,-21.0,24.0,0.2,-22.2
O=C(COC(=O)CCc1nc2ccccc2c(=O)[nH]1)Nc1ccccc1Cl,-7.8,-4.0,-7.7,17.1,2.1,4.5
CC(C)Oc1ccc(C(=O)Nc2cccc(S(=O)(=O)N3CCCC3)c2)cc1,47.5*,-4.2,-1.3,-8.6,0.2,-31.5
NC(=O)CCN1CCN(Cc2nc(C(c3ccccc3)c3ccccc3)no2)CC1,28.6*,-15.1,-2.5,18.4,-0.1,-35.7
COc1cccc2c1Oc1cc([N+](=O)[O-])cc(N(C)C(C)=O)c1C=C2,-12.4,-9.1,-10.4,9.5,-1.4,6.6
c1ccc2c3c([nH]c2c1)CCNC3,-3.8,26.8*,-5.5,20.2,1.4,-8.4
Cc1nn(-c2ccc(Cl)nn2)c(=O)c2ccccc12,-3.1,-4.8,-8.5,2.1,1.1,5.5
O=C(CN(Cc1ccc(F)cc1)C(=O)CCC(=O)Nc1ccccn1)NCc1ccc(F)cc1,-9.1,-6.4,-5.1,16.8,2.3,7.2
Cc1cc(C)n(NC(=S)NC2CCCCC2)c(=O)c1C#N,-14.7,-2.2,-16.1,18.8,1.7,5.5
Cc1ccccc1OC(C)C(=O)Nc1ccc(S(=O)(=O)N2CCCC2)cc1 (stereo unspecified),88.5*,-4.5,-8.9,7.0,2.3,-23.1
COC(=O)c1sccc1S(=O)(=O)Nc1ccc(Cl)cc1,9.6,-2.5,-13.8,2.4,5.8,-7.1
O=C(Nc1ccc(O)cc1)/C(=C\C=C\c1ccccc1)NC(=O)c1ccccc1,22.1,-1.3,-4.5,8.3,3.0,-10.7
O=[N+]([O-])c1ccc2nc(NN=Cc3ccc(O)cc3)sc2c1,-0.9,-0.1,-12.1,12.0,0.9,2.0
Cc1nn(C)c(C(=O)Nc2cccc(Nc3ccccc3)c2)c1[N+](=O)[O-],26.4*,-0.8,18.9,-12.1,1.2,-5.7
CC(C)(C(N)=O)c1ccccc1,6.0,-3.4,-13.5,8.1,1.9,2.3
CN1CCN(c2ccc(Cl)cc2NS(=O)(=O)c2ccccc2Cl)CC1,35.9*,-2.9,1.7,13.8,1.6,-19.0
NNC(=O)c1cc(C23CC4CC(CC(C4)C2)C3)[nH]n1,-7.0,2.6,2.3,-8.2,17.2*,5.9
SMILES,CHRM1 antagonist,CHRM1 agonist,CHO-K1 Ca antag,M1 PAM parental,CHO-K1 Ca ag,M1 PAM
COc1ccc(N(Cc2ccccc2)C(=O)OC(C)(C)C)c(C(=O)N(C)OC)c1,-1.0,-2.2,-2.3,-7.8,0.5,0.4
CCC(=O)N1Cc2cc(C(=O)Nc3nccs3)nc(-c3cccc(-c4ccccc4OC)c3)c2[C@@H]1CCO,x,x,6.4,1.6,5.5,x
CC1(c2ccc(OC(F)F)cc2)NC(=O)N(CC(=O)Nc2ccc(S(N)(=O)=O)cc2)C1=O (stereo unspecified),11.0,-2.8,-2.1,-5.1,-0.5,-2.8
CCNC(=O)C1(C)CCN(C(=O)c2cccc(OC(C)=O)c2C)C1 (stereo unspecified),-8.6,-2.8,-14.3,10.7,0.2,4.4
Cc1ccc(-c2cc(C(=O)N/N=C/c3ccc(Cl)cc3)n[nH]2)o1,9.1,-3.9,-17.8,6.2,0.9,1.6
CC(=O)NC(C)(c1ccccc1)c1nc(/C=C/c2ccccc2)cs1 (stereo unspecified),-5.3,0.9,2.2,15.7,0.1,16.6
Cc1nn(-c2ccc(NC(=O)c3ccncc3)cc2)c(C)c1Cl,31.6*,2.1,8.8,-4.5,13.4,-19.8
CC1CCc2c(sc3ncnc(NS(=O)(=O)c4cccs4)c23)C1 (stereo unspecified),1.4,-6.6,12.8,-8.3,-0.9,-1.2
Cn1c(=O)[nH]c(=O)c2c1nc(SCC(=O)O)n2CCc1ccccc1,-17.8,0.2,4.6,-1.3,-0.3,12.3
CCN1CCN(c2cc(C)c3cc(NC(=O)Cc4ccc(OC)c(OC)c4)ccc3n2)CC1,-14.8,-7.2,28.4*,1.0,-0.7,10.2
COc1ccc(C(=O)Nc2ccc(C(=O)N3CCC(C)CC3)cc2)cc1OC,7.2,-1.2,9.8,-4.9,0.8,-3.9
O=C(O)c1ccc2c(c1)S(=O)(=O)c1cc(N3CCN(c4ncccn4)CC3)ccc1C2=O,-6.1,-2.2,-16.3,22.0,0.9,4.8
O=C1CN(C(=O)c2ccc3nc(Cc4cccc(Cl)c4)oc3c2)CCN1,-4.9,-1.4,8.4,-10.6,0.6,-3.3
S=c1[nH]nc(-c2ccncc2)n1/N=C/C=C/c1ccccc1,-11.7,3.0,-8.5,14.8,0.6,13.9
Cc1ccc(Cl)cc1N1CCN(C(=O)CN2C(=O)c3cccc4cccc2c34)CC1,2.5,-3.0,25.5*,-6.2,-0.4,0.6
CCOc1ccc(NC(=O)/C(C#N)=C\c2ccc(N3CCCC3)c(C)c2)cc1,25.2,1.7,8.1,0.3,4.5,-12.9
CN(CCO)CC(O)CN(c1ccccc1)c1ccccc1 (stereo unspecified),7.1,-4.2,-11.4,10.4,4.9,-4.3
COc1ccccc1Nc1nc2cc(C)ccc2cc1C#N,-1.0,-6.7,10.1,14.0,15.7*,15.1
CC1(C(=O)NCc2ccccc2)CCC(=O)N1CCc1c[nH]c2ccccc12 (stereo unspecified),22.0,-3.0,30.6*,-8.8,0.6,-10.3

# Bioassay records (PubChem BioAssay)
